# For part of these data: Measured potencies and affinities stand elsewhere. Calls of active or inactive are those of the source.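 How the source made its calls, unless noted: active means fitted half-maximal concentration within 10 nM to 100 µM, steepness 0.5 to 2, significant signal drop, low assay interference; inactive means the rest.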
# Experiments:
# [1] = molecular target: Cell division control protein 42 homolog (Homo sapiens) (UniProt P60953); assay: activated mutant Cdc42 GTP-binding inhibitors, dose response, biochemical, multiplex bead flow cytometry, Bodipy-FL-GTP (AID 1333;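 active means fitted half-maximal concentration within the tested dose range, moderate curve steepness, a statistically real signal drop, and little compound fluorescence or tag-binding interference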)
# Chain of Cell division control protein 42 homolog (Homo sapiens) (P60953 whole entry, looked up): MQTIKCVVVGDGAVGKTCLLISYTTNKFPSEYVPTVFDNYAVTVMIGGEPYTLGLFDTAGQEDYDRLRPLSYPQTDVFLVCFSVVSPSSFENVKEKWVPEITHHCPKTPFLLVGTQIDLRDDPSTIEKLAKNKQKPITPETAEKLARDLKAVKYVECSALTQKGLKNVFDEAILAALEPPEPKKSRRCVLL
# [2] = molecular target: Cell division control protein 42 homolog (Homo sapiens) (UniProt P60953); assay: wildtype Cdc42 GTP-binding inhibitors, dose response, biochemical, multiplex bead flow cytometry, Bodipy-FL-GTP (AID 1334;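 active means fitted half-maximal concentration within the tested range, moderate curve steepness, significant signal drop, and little compound fluorescence or bead-linkage interference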); conditions: bead-based flow cytometry, Bodipy-FL-GTP binding to GST-Cdc42; at 100 µM (top of the series) unless noted
# [3] = molecular target: GTPase HRas (Homo sapiens) (UniProt P01112); assay: inhibitors of GTP binding to wildtype Ras, dose response, biochemical, multiplex bead flow cytometry (AID 1335); conditions: bead-based flow cytometry, Bodipy-GTP binding to GST-Ras; at 100 µM (top of the series) unless noted
# Chain of GTPase HRas (Homo sapiens) (P01112 whole entry, looked up): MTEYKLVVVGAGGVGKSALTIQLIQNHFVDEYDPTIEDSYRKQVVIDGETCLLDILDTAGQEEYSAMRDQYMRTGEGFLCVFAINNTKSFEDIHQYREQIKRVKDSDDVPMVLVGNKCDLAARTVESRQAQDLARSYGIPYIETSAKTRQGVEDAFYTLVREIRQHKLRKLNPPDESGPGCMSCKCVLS
# [4] = system: Ras-related protein Rab-7a (dog), GTP binding; assay: Rab7 GTP binding inhibitors, potency, dose response, biochemical, wildtype, multiplex bead flow cytometry (AID 1336; call rule not given here)
# [5] = molecular target: Ras-related C3 botulinum toxin substrate 1 (Homo sapiens) (UniProt P63000); assay: wildtype Rac1 GTP binding inhibitors, dose response, biochemical, multiplex bead flow cytometry (AID 1340;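 active means dose curve with midpoint inside tested range, moderate steepness, plateau gap beyond fit error, low compound glow and bead-link interference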); conditions: GST-Rac1 beads, Bodipy-FL-GTP binding; at 100 µM (top of the series) unless noted
# [6] = molecular target: GTPase HRas (Homo sapiens) (UniProt P01112); assay: activated Ras mutant GTP binding inhibitors, dose response, biochemical, multiplex bead flow cytometry (AID 1341;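 active means dose-response curve with midpoint inside the tested range, moderate steepness, significant amplitude and little compound fluorescence or bead-attachment interference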;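 further: GST-tagged constitutively activated Ras mutant immobilized on beads and multiplexed with other GTPases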)
SMILES,outcome [1],"fluorescence, percent of control (lower = inhibition) [2]","GTP binding, percent of control [3]",outcome [4],"GTP binding signal, raw median fluorescence (lower = inhibition) (MCF (arbitrary fluorescence units)) [5]",outcome [6]
COc1ccc(OCc2nc3c4cc(OC)c(OC)cc4nc(=S)n3[nH]2)cc1,inactive,31.9%,75.5%,inactive,186,inactive
CSc1nc(Cc2ccccc2)cc(=O)[nH]1,inactive,36.3%,80.4%,inactive,273,inactive
COc1ccc(CC2(CO)CCN(S(=O)(=O)c3sccc3C)CC2)cc1,inactive,35.4%,82.2%,inactive,273,inactive
CN1CCc2nc3ccc(Cl)cc3c(-c3ccccc3Cl)c2C1,inactive,37.3%,81.8%,inactive,257,inactive
COc1ccccc1OCCn1cc(C(=O)O)c2c(C)cccc21,inactive,56.8%,202%,inactive,55.3,inactive
CCOC(=O)c1c(NC(=O)/C=C/c2ccc3c(c2)OCO3)sc(C)c1CC,inactive,30.9%,75.9%,inactive,256,inactive
Cc1ccc(Sc2ncccc2C(=O)O)c(C)c1,inactive,78%,78.1%,inactive,309,inactive
Cc1ccc(OCCn2c(SCCC(=O)O)nc3ccccc32)cc1,inactive,61.3%,88.9%,inactive,34.5,inactive
COc1ccc(OCC(=O)Nc2nonc2NC(=O)COc2ccc(OC)cc2)cc1,inactive,38.2%,79.5%,inactive,234,inactive
Cc1ccc(C2C(C#N)C(C#N)N3CCCN23)cc1 (stereo not given),inactive,99.2%,156%,inactive,200,inactive
CCOc1ccc(-n2nc3c(SCCN4CCCC4)nnc(C)c3c2C)cc1,inactive,57.3%,71.4%,inactive,230,inactive
Cc1cc(C(F)F)n2nc(C(=O)Nc3ccc(S(=O)(=O)N4CCCCCC4)cc3)nc2n1,inactive,36.8%,82.1%,inactive,257,inactive
Cc1cc(C)cc(OCCSc2nc3ccccc3n2CC(=O)O)c1,inactive,58.4%,87.4%,inactive,31,inactive
CSc1nc2nccc(-c3ccc(-c4ccccc4)cc3)n2n1,inactive,79.7%,132%,inactive,138,inactive
O=S1(=O)N=C(N(CCO)/N=C/c2ccncc2)c2ccccc21,inactive,24.1%,52.3%,inactive,114,inactive
CCN1/C(=C\C=C2\C(=O)N(c3ccccc3)C(=S)N2C)Sc2ccccc21,inactive,35.1%,73.9%,inactive,189,inactive
CCN1/C(=C/C=C/c2oc3ccc4ccccc4c3[n+]2CC)Oc2ccc3ccccc3c21,inactive,59.4%,108%,inactive,275,inactive
COc1ccc(CNC(=O)C2CC(=O)N(c3ccc(OCC(=O)N4C(C)CCCC4C)cc3)C2)cc1 (stereo not given),inactive,106%,177%,inactive,183,inactive
CC(=O)NC1CC2CCCC(C1)N2C(=O)Nc1ccccc1 (stereo not given),inactive,88.1%,152%,inactive,217,inactive
Cn1ncc(C(N)=O)c1NC(=S)NC(=O)c1ccc(Br)o1,inactive,36.5%,76.4%,inactive,170,inactive
N#Cc1ccc2ccn(CC(=O)N3CCCc4ccccc43)c2c1,inactive,40%,89.5%,inactive,351,inactive
Cc1nc(-c2cnn(-c3ccccc3)c2)c2cc(C)oc2n1,inactive,61.7%,140%,inactive,140,inactive
COc1c(C)cc(Br)cc1C(=O)O,inactive,46.9%,97%,inactive,59.3,inactive
CCCOc1ccc(C(CC(=O)O)NC(=O)c2sc3ccccc3c2Cl)cc1 (stereo not given),inactive,28.6%,78.9%,inactive,258,inactive
COc1ccc(C2=Nn3c(nnc3-c3ccco3)SC2)cc1OC,inactive,69.9%,137%,inactive,146,inactive
COc1cccc(NC(=O)NCCCN2CCN(c3ccc(F)cc3)CC2)c1,inactive,40.4%,84.6%,inactive,255,inactive
COc1ccc(/C=N/NC(=S)Nc2cc(S(=O)(=O)N3CCOCC3)ccc2N2CCOCC2)cc1O,inactive,65.8%,80.8%,inactive,0,inactive
COc1ccc(C(=O)N/N=c2\oc3ccccc3cc2C(N)=O)cc1,inactive,36.1%,82.6%,inactive,207,inactive

SMILES,outcome [1],"fluorescence, percent of control (lower = inhibition) [2]","GTP binding, percent of control [3]",outcome [4],"GTP binding signal, raw median fluorescence (lower = inhibition) (MCF (arbitrary fluorescence units)) [5]",outcome [6]
CN(/N=C/c1ccncc1)C1=NS(=O)(=O)c2ccccc21,inactive,53.9%,32.4%,inactive,181,inactive
O=C(Nc1cccc(-c2ccc3nncn3n2)c1)c1ccco1,inactive,32.1%,73%,inactive,157,inactive
Cc1ccc(-c2ccc(/C=C3\SC(N4CCOCC4)=NC3=O)o2)cc1,inactive,31.4%,71.6%,inactive,195,inactive
Clc1ccc(CN(Cc2ccc(Cl)cc2)c2nn[nH]n2)cc1,inactive,28.2%,85%,inactive,246,inactive
Cc1sc2nc3c4ccccc4c(NCc4ccco4)nn3c(=O)c2c1C,inactive,94%,104%,inactive,123,inactive
COc1ccccc1OCCn1cc(C(=O)O)c2c(Cl)cccc21,inactive,48.6%,191%,inactive,52,inactive
CCn1cc(C(=O)O)c(=O)c2cc(F)c(N/N=C/c3ccccc3)cc21,inactive,45.9%,58.9%,inactive,144,inactive
CCN(CC)c1ccc(/C=C(/C#N)c2nc3ccc(C)cc3[nH]2)c(OC(C)C)c1,inactive,96.1%,108%,inactive,264,inactive
O=C(O)/C=C/C(=O)Nc1cccnc1,inactive,50.8%,64.4%,inactive,200,inactive
COc1cccc(OC)c1-c1nn2c(-c3cc(-c4ccccc4)n[nH]3)nnc2s1,inactive,131% [at 33.3 µM],1380%,inactive,438 [at 33.3 µM],inactive
Cc1nnc(N2CCOCC2)c2nn(-c3ccccc3)c(C)c12,inactive,58.1%,71.2%,inactive,198,inactive
O=C(O)c1cccnc1SCc1ccc([N+](=O)[O-])cc1,inactive,71.2%,92%,inactive,45.6,inactive
COc1ccc(-c2c3c(nc4sc5c(=O)[nH]c(C)nc5c24)CCC3)cc1,inactive,38.2%,49.1%,inactive,153,inactive
COc1ccc(CCn2c(C(C)C)nc3c(c(=O)c4ccccc4n3C)c2=O)cc1,inactive,34.5%,82.6%,inactive,241,inactive
COc1cccc(/C=C/C(=O)Nc2ccccc2N2CCOCC2)c1,inactive,33.2%,83.5%,inactive,243,inactive
Cc1ccc(COc2ccsc2C(=O)O)cc1,inactive,99.7%,115%,inactive,82.4,inactive
CC(=O)c1cc2c(cc1NC(=O)c1cccc(S(=O)(=O)N3CCN(C)CC3)c1)OCO2,inactive,40.9%,86.3%,inactive,196,inactive
COc1ccccc1OCCSc1nc2ccccc2n1CC(=O)O,inactive,62.3%,87.1%,inactive,33.6,inactive
O=C(CSc1ncnc2scc(-c3ccccc3)c12)N1CCN(Cc2ccc3c(c2)OCO3)CC1,inactive,45.2%,63.6%,inactive,196,inactive
O=[N+]([O-])c1ccc2c(c1)c(-c1ccccc1)nc1nncn12,inactive,31.3%,72.1%,inactive,203,inactive
Cc1cc(C(F)F)n2nc(C(=O)Nc3ccc(S(=O)(=O)NC45CC6CC(CC(C6)C4)C5)cc3)nc2n1,inactive,35%,82.9%,inactive,254,inactive
COc1cc(/C=N/NC(=O)c2cc3ccccc3cc2O)ccc1OCCN1CCCCC1,inactive,39.4%,91.1%,inactive,328,inactive
O=C(Nc1cccc(Cl)c1)N1CCN(c2ncccn2)CC1,inactive,47.5%,60.6%,inactive,201,inactive
O=C(O)C1C(C(=O)Nc2ccc(Cl)cc2)C2C=CC1C21CC1 (stereo not given),inactive,86.8%,149%,inactive,173,inactive
CCOc1ccccc1C(=O)Nc1cccc(-c2ccc3nncn3n2)c1,inactive,33.5%,73.1%,inactive,194,inactive
CCCc1cc(-n2ccnc2)n2c(nc3ccccc32)c1C#N,inactive,172%,195%,inactive,212,inactive
CCC1CCCCN1S(=O)(=O)c1ccc(NC(=O)CSc2ncccc2C(=O)O)cc1 (stereo not given),inactive,43.1%,57.5%,inactive,109,inactive

# From PubChem BioAssay
